The results in this text go back to PubChem BioAssay AID2782 (National Center for Advancing Translational Sciences (NCATS), 2010).

Results filed as inconclusive are left out. Values without a mark were called inactive. Activity calls are given as the source filed them. Calls come from the whole dose curve; as a rule, active = well fitted inhibition curve with a large enough effect in the polarisation, with a control signal flat (not every such curve was filed as active); inconclusive = small, poorly fitted or top-dose-only effect, or effect the other way, or a change in a side signal; inactive = no such curve, though single readings can be large or run the other way; the % refers to the polarisation.
% is set by controls: 0 for no effect and ±100 for the full control effect; potency is the fitted concentration of half-maximal effect.

This test can be described thus: Confirmation of Inhibitors Targeting the Menin-MLL Interaction in MLL Related Leukemias: Competition With Texas Red Labeled MLL-derived Mutant Peptide. The conditions noted are these: fluorescence polarization, Texas Red MLL peptide displacement; series mostly up to 94.6 µM; FP change, negative = inhibition: at the top concentration. Put shortly:
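FP competition using menin at 200 nM with Texas Red-labeled mutant MLL peptide (50 nM) plus fluorescein MLL-w.t. peptide (25 nM) in 50 mM Tris-HCl pH 7.5, 50 mM NaCl, 1 mM DTT, 0.05% BSA; compound added, 1 hr ambient; polarization read per label.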
Take `CCOc1cc(C(c2c(C)[nH][nH]c2=O)c2c(C)[nH][nH]c2=O)cc(Br)c1OC`: the “FP change, negative = inhibition” value was -14.2% [at 288 µM].

As to `CN(C)C(CNc1ncnc2sc3c(c12)CCCCC3)c1ccco1` (configuration not stated), the Potency was 141 µM (active).

On to `COc1ccccc1C(=O)Nc1ccnn1C1CCN(CC2CC=CCC2)CC1` (configuration not stated), for which the Potency was 126 µM (active).

`CCOC(=O)C1CCN(CC(O)COCc2ccccc2)CC1` (configuration not stated): the “FP change, negative = inhibition” value is -20% [at 288 µM].

`Cc1ccc(C#CC(C)(O)C(C)(C)C)cn1` (configuration not stated): the “FP change, negative = inhibition” value is 24.6%.

Turning to `C[N+]1(CCNC(=O)/C=N/O)CCCCC1`, the “FP change, negative = inhibition” value is -11.8%.

Turning to `COc1cc(NC(=O)c2cccnc2)c(OC)cc1NC(=O)c1ccc(Br)cc1`, the “FP change, negative = inhibition” value was 8.48%.

On to `O=C(CCN1CCN(c2ccc([N+](=O)[O-])cc2)CC1)c1ccc(Cl)cc1`, for which the “FP change, negative = inhibition” value is -16.1% [at 288 µM].

`CCCc1nc2c(=O)[nH]c3ccccc3c2o1`: the “FP change, negative = inhibition” value is 10.2%.

`CCOc1cc(CNCCc2ccc(S(N)(=O)=O)cc2)ccc1OCc1ccccc1`: the Potency was 70.8 µM (active).

For the compound `CCCCC(=O)NC(=S)Nc1nnn(CCC)n1`, the “FP change, negative = inhibition” value was -5.61%.

Turning to `O=C(Nc1nccs1)C(Br)C(Br)c1ccccc1` (configuration not stated), the “FP change, negative = inhibition” value is -29% [at 288 µM].

Turning to `O=C(NNCS(=O)(=O)O)c1ccncc1`, the “FP change, negative = inhibition” value was 3.6%.

Regarding `COc1ccc(C)cc1N(C(=O)c1snc(C(N)=O)c1N)C(C(=O)NC1CCCC1)c1ccc(F)cc1` (configuration not stated), the “FP change, negative = inhibition” value is 34.6% [at 288 µM].

`COc1ccc(CNC(=O)C(c2ccc(O)cc2)N(Cc2ccco2)C(=O)c2snc(C(N)=O)c2N)cc1` (configuration not stated): the “FP change, negative = inhibition” value is 35.1% [at 288 µM].

As for `Cc1cc2c(N)cccc2nn1`, the Potency is 141 µM (active).

Regarding `O=C(C1CCCN(Cc2cccc(Cl)c2)C1)N1CCCCC1` (configuration not stated), the “FP change, negative = inhibition” value was 17.5%.
